These results are taken from the supplement of paper PMC9254222.

Molecules are shown by their SMILES. In all, about 1,100 compounds were measured (“Wnt reporter firefly/Renilla luciferase ratio relative to plate median”: median about 1.1, highest 2% from about 1.6 on). The sample as a whole holds a higher share of the highest values than the screen did.

For this assay, the system named is HEK293T (UBE3A T485A transfected, BAR Wnt reporter). As to the kind of experiment: Wnt reporter firefly/Renilla luciferase ratio relative to plate median (fold (linear ratio)); higher = more Wnt/beta-catenin reporter activation. Particulars: 24 h. The method in brief:
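Chemicals were robotically dosed at 0.01–100 uM for 24 h onto HEK293T cells, starting four hours after transfection with a BAR firefly luciferase Wnt reporter, TK-Renilla and an expression plasmid. The cells had been plated at 4500 cells/well in DMEM with 10% FBS at 37°C and 5% CO2. Following a Dual-Glo luciferase readout, the firefly/Renilla ratio served as the Wnt activity measure and raw Renilla as the cell health measure, both median-centred on each plate. Each value is the mean of four biological replicates.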

For `Clc1nc(Cl)nc(Nc2ccccc2Cl)n1` [Anilazine], the “Wnt reporter firefly/Renilla luciferase ratio” value (concentration: 0.01 uM) was 0.958; the “Wnt reporter firefly/Renilla luciferase ratio” value (concentration: 0.1 uM) turned out to be 0.926; the “Wnt reporter firefly/Renilla luciferase ratio” value (concentration: 1 uM) was found to be 1.15; the “Wnt reporter firefly/Renilla luciferase ratio” value (concentration: 10 uM) was 1.18; the “Wnt reporter firefly/Renilla luciferase ratio” value (concentration: 100 uM) was 1.07.

With `N#Cc1nn(-c2c(Cl)cc(C(F)(F)F)cc2Cl)c(N)c1S(=O)C(F)(F)F` (stereo unspecified) [Fipronil], the “Wnt reporter firefly/Renilla luciferase ratio” value turned out to be 0.954 (concentration: 0.01 uM); 0.896 (concentration: 0.1 uM); 0.987 (concentration: 1 uM); 0.889 (concentration: 10 uM); 0.402 (concentration: 100 uM).

Regarding `CNC(=O)Oc1cccc2ccccc12` [Carbaryl], the “Wnt reporter firefly/Renilla luciferase ratio” value was 0.987 (concentration: 0.01 uM); 1.18 (concentration: 0.1 uM); 1.07 (concentration: 1 uM); 0.714 (concentration: 10 uM); 0.629 (concentration: 100 uM).

With `CCCCOC(=O)c1ccccc1C(=O)O` [Monobutyl phthalate], the “Wnt reporter firefly/Renilla luciferase ratio” value amounted to 1.07 (concentration: 0.01 uM); 1.12 (concentration: 0.1 uM); 2.24 (concentration: 1 uM); 1.14 (concentration: 10 uM); 1.75 (concentration: 100 uM).

As to `CCOP(=S)(OCC)Oc1cc(C)nc(C(C)C)n1` [Diazinon], the “Wnt reporter firefly/Renilla luciferase ratio” value turned out to be 0.789 (concentration: 0.01 uM); 0.815 (concentration: 0.1 uM); 1.01 (concentration: 1 uM); 1.25 (concentration: 10 uM); 1.14 (concentration: 100 uM).

For `N#CSCSC#N` [Methylene bis(thiocyanate)], the “Wnt reporter firefly/Renilla luciferase ratio” value reads like this: (concentration: 0.01 uM) 0.967; (concentration: 0.1 uM) 0.976; (concentration: 1 uM) 1.05; (concentration: 10 uM) 1.31.

Regarding `Cn1cc(-c2ccccc2)c(=O)c(-c2cccc(C(F)(F)F)c2)c1` [Fluridone], the “Wnt reporter firefly/Renilla luciferase ratio” value runs as follows: (concentration: 0.1 uM) 1.28; (concentration: 1 uM) 0.917; (concentration: 10 uM) 0.825; (concentration: 100 uM) 0.175.

On to `CC(C)CCCCCCCOC(=O)c1ccccc1C(=O)OCCCCCCCC(C)C`, for which the “Wnt reporter firefly/Renilla luciferase ratio” value by setting is: (concentration: 0.1 uM) 0.955; (concentration: 1 uM) 1.04; (concentration: 10 uM) 1.1; (concentration: 100 uM) 1.9.

As to `CCCCCCOC(=O)c1ccccc1C(=O)OCCCCCC` [Dihexyl phthalate], the “Wnt reporter firefly/Renilla luciferase ratio” value is, setting by setting: (concentration: 0.1 uM) 1.05; (concentration: 1 uM) 0.965; (concentration: 10 uM) 1.29; (concentration: 100 uM) 0.728.

For the compound `CCOC1Oc2ccc(OS(C)(=O)=O)cc2C1(C)C` (stereo unspecified) [Ethofumesate], the “Wnt reporter firefly/Renilla luciferase ratio” value reads like this: (concentration: 0.01 uM) 1.05; (concentration: 0.1 uM) 0.973; (concentration: 1 uM) 1.03; (concentration: 10 uM) 1.14; (concentration: 100 uM) 1.86.

For `CCOC(=O)C(Cl)Cc1cc(-n2nc(C)n(C(F)F)c2=O)c(F)cc1Cl` (stereo unspecified) [Carfentrazone-ethyl], the “Wnt reporter firefly/Renilla luciferase ratio” value amounted to 1.07 (concentration: 0.01 uM); 0.973 (concentration: 0.1 uM); 0.982 (concentration: 1 uM); 0.945 (concentration: 10 uM); 1.28 (concentration: 100 uM).

Regarding `CC(Oc1cccc(Cl)c1)C(=O)O` (stereo unspecified) [Cloprop], the “Wnt reporter firefly/Renilla luciferase ratio” value (concentration: 0.01 uM) is 1.31; the “Wnt reporter firefly/Renilla luciferase ratio” value (concentration: 0.1 uM) is 1.51; the “Wnt reporter firefly/Renilla luciferase ratio” value (concentration: 1 uM) came out at 1.12; the “Wnt reporter firefly/Renilla luciferase ratio” value (concentration: 10 uM) turned out to be 1.28; the “Wnt reporter firefly/Renilla luciferase ratio” value (concentration: 100 uM) came to 1.45.

Regarding `CCCCN(CCCC)N=O` [N-Nitrosodibutylamine], the “Wnt reporter firefly/Renilla luciferase ratio” value by setting is: (concentration: 0.1 uM) 0.968; (concentration: 1 uM) 0.902; (concentration: 10 uM) 1.04; (concentration: 100 uM) 1.27.

`C#CCC1=C(C)C(OC(=O)C2C(C=C(C)C)C2(C)C)CC1=O` (stereo unspecified) [Prallethrin]: the “Wnt reporter firefly/Renilla luciferase ratio” value runs as follows: (concentration: 0.01 uM) 0.931; (concentration: 0.1 uM) 0.996; (concentration: 1 uM) 1.04; (concentration: 10 uM) 1.05; (concentration: 100 uM) 0.276.

Consider `CCC(C)n1c(=O)[nH]c(C)c(Br)c1=O` (stereo unspecified) [Bromacil], for which the “Wnt reporter firefly/Renilla luciferase ratio” value turned out to be 0.919 (concentration: 0.01 uM); 1 (concentration: 0.1 uM); 0.995 (concentration: 1 uM); 0.904 (concentration: 10 uM); 0.896 (concentration: 100 uM).

`CCNc1nc(Cl)nc(NC(C)C)n1` [Atrazine]: the “Wnt reporter firefly/Renilla luciferase ratio” value (concentration: 0.01 uM) turned out to be 1.45; the “Wnt reporter firefly/Renilla luciferase ratio” value (concentration: 0.1 uM) is 1.38; the “Wnt reporter firefly/Renilla luciferase ratio” value (concentration: 1 uM) was 1.15; the “Wnt reporter firefly/Renilla luciferase ratio” value (concentration: 10 uM) worked out at 1.29; the “Wnt reporter firefly/Renilla luciferase ratio” value (concentration: 100 uM) turned out to be 1.18.

`Cc1ccccc1O` [o-Cresol]: the “Wnt reporter firefly/Renilla luciferase ratio” value (concentration: 0.1 uM) amounted to 1.01, the “Wnt reporter firefly/Renilla luciferase ratio” value (concentration: 1 uM) came out at 0.966, the “Wnt reporter firefly/Renilla luciferase ratio” value (concentration: 10 uM) stood at 1.1 and the “Wnt reporter firefly/Renilla luciferase ratio” value (concentration: 100 uM) stood at 1.15.

For `NCCO.O=C(O)c1nc(Cl)ccc1Cl` [Clopyralid-olamine], the “Wnt reporter firefly/Renilla luciferase ratio” value came out at 0.868 (concentration: 0.01 uM); 0.94 (concentration: 0.1 uM); 1.18 (concentration: 1 uM); 1.56 (concentration: 10 uM); 2.61 (concentration: 100 uM).

`Clc1cccc(Cl)c1Cl` [1,2,3-Trichlorobenzene]: the “Wnt reporter firefly/Renilla luciferase ratio” value is 1.09 (concentration: 0.1 uM), 1.1 (concentration: 1 uM), 1.05 (concentration: 10 uM) and 1.01 (concentration: 100 uM).

For `CNC(=O)ON=C(C)SC` [Methomyl], the “Wnt reporter firefly/Renilla luciferase ratio” value was 0.847 (concentration: 0.01 uM); 1.08 (concentration: 0.1 uM); 1.03 (concentration: 1 uM); 0.996 (concentration: 10 uM); 1.19 (concentration: 100 uM).

With `CCN(CC)C(=O)SCc1ccc(Cl)cc1` [Thiobencarb], the “Wnt reporter firefly/Renilla luciferase ratio” value (concentration: 0.01 uM) amounted to 0.948; the “Wnt reporter firefly/Renilla luciferase ratio” value (concentration: 0.1 uM) turned out to be 1.27; the “Wnt reporter firefly/Renilla luciferase ratio” value (concentration: 1 uM) is 1.52; the “Wnt reporter firefly/Renilla luciferase ratio” value (concentration: 10 uM) amounted to 1.02; the “Wnt reporter firefly/Renilla luciferase ratio” value (concentration: 100 uM) is 1.54.

`CCNc1nc(Cl)nc(NC(C)(C)C#N)n1` [Cyanazine]: the “Wnt reporter firefly/Renilla luciferase ratio” value by setting is: (concentration: 0.01 uM) 0.787; (concentration: 0.1 uM) 0.905; (concentration: 1 uM) 0.962; (concentration: 10 uM) 0.88; (concentration: 100 uM) 1.15.

As for `Cc1ccc(N)c(N)c1` [3,4-Diaminotoluene], the “Wnt reporter firefly/Renilla luciferase ratio” value (concentration: 0.1 uM) was determined as 1.18, the “Wnt reporter firefly/Renilla luciferase ratio” value (concentration: 1 uM) was 1.26 and the “Wnt reporter firefly/Renilla luciferase ratio” value (concentration: 10 uM) was 1.2.

Consider `Clc1ccc(C(Cl)(Cl)Cl)cc1` [4-Chlorobenzotrichloride], for which the “Wnt reporter firefly/Renilla luciferase ratio” value came to 1.23 (concentration: 0.1 uM), 0.884 (concentration: 1 uM), 1.42 (concentration: 10 uM) and 2.38 (concentration: 100 uM).

Regarding `CCNc1nc(NC(C)C)nc(SC)n1` [Ametryn], the “Wnt reporter firefly/Renilla luciferase ratio” value (concentration: 0.01 uM) came out at 0.686; the “Wnt reporter firefly/Renilla luciferase ratio” value (concentration: 0.1 uM) is 0.725; the “Wnt reporter firefly/Renilla luciferase ratio” value (concentration: 1 uM) worked out at 0.813; the “Wnt reporter firefly/Renilla luciferase ratio” value (concentration: 10 uM) was found to be 1.29; the “Wnt reporter firefly/Renilla luciferase ratio” value (concentration: 100 uM) was 0.791.

As to `CCCCN(CCCC)SN(C)C(=O)Oc1cccc2c1OC(C)(C)C2` [Carbosulfan], the “Wnt reporter firefly/Renilla luciferase ratio” value runs as follows: (concentration: 0.1 uM) 1.07; (concentration: 1 uM) 1.13; (concentration: 10 uM) 1.07; (concentration: 100 uM) 1.28.

In the case of `CCCCC(CC)COC(=O)c1ccccc1C(=O)O` (stereo unspecified), the “Wnt reporter firefly/Renilla luciferase ratio” value reads like this: (concentration: 0.01 uM) 1.04; (concentration: 0.1 uM) 0.861; (concentration: 1 uM) 1.04; (concentration: 10 uM) 0.979; (concentration: 100 uM) 0.821.

For `Oc1ccccc1Cl` [2-Chlorophenol], the “Wnt reporter firefly/Renilla luciferase ratio” value is 0.951 (concentration: 0.1 uM), 0.944 (concentration: 1 uM), 1.24 (concentration: 10 uM) and 1.52 (concentration: 100 uM).

Consider `CCOP(=O)(NC(C)C)Oc1ccc(SC)c(C)c1` (stereo unspecified) [Fenamiphos], for which the “Wnt reporter firefly/Renilla luciferase ratio” value is, setting by setting: (concentration: 0.01 uM) 0.946; (concentration: 0.1 uM) 0.758; (concentration: 1 uM) 0.93; (concentration: 10 uM) 0.83; (concentration: 100 uM) 0.243.

With `c1ccc(OP(Oc2ccccc2)Oc2ccccc2)cc1` [Triphenyl phosphite], the “Wnt reporter firefly/Renilla luciferase ratio” value (concentration: 0.1 uM) is 0.971, the “Wnt reporter firefly/Renilla luciferase ratio” value (concentration: 1 uM) came to 1.06, the “Wnt reporter firefly/Renilla luciferase ratio” value (concentration: 10 uM) worked out at 1 and the “Wnt reporter firefly/Renilla luciferase ratio” value (concentration: 100 uM) stood at 1.26.

In the case of `C=CC(N)=O` [Acrylamide], the “Wnt reporter firefly/Renilla luciferase ratio” value came to 0.86 (concentration: 0.1 uM), 0.905 (concentration: 1 uM), 0.839 (concentration: 10 uM) and 1.1 (concentration: 100 uM).
